Giardia FBPA inh-1: inhibitors of Giardia lamblia fructose-1,6-bisphosphate aldolase; A8B2U2; purified Giardia FBPA; Potency, µM (series often up to 59.6 µM), for the others: top-dose activity, negative = inhibition, most hits filed as inhibitors; 290,000 tested, 0.71% active; AID 2451; further: potency means the concentration at half of the fitted maximal effect; on the % scale 0 is the no-effect control and ±100 the full control effect; nearly all actives have a fitted effect of over 55% in size
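40 nM FBPA preincubated 10 min at RT with compound (up to 57.5 uM final), then substrate plus GAPDH/TPI/NAD/arsenate coupling and diaphorase/resazurin added. Fluorescence read after 20 min at RT, 525/598 nm.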
NS1 function inh: blocks influenza NS1 protein function; 270,000 tested, 0.4% active; AID 2326; Potency, µM (doses to about 46.1 µM), for the others: at the top dose activity, positive = more growth; calls by dose curve; further: potency means the concentration at half of the fitted maximal effect; actives are rising curves; nearly all actives have a fitted effect of over 50% in size
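In this qHTS, NS1 from influenza A is expressed in budding yeast, where it slows growth. Cells are switched from glucose to 2% galactose medium (pH 6.0, -URA), treated with compound, and growth recovery is read at OD600.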
Shiga inhibitor: blocks Shiga toxin action in Vero cells; inhibition, % at 38.7 µM; Vero cells, Shiga toxin protein synthesis inhibition reporter; 290,000 tested, 9.2% active; in the data active means inhibition mostly above about 28%, no sharp cut-off; inactive means mostly below about 43%; further: 0% is about no effect
Pf growth 96h: P. falciparum growth inhibition at 96 hour, primary screen for plastid delayed-death inhibitors; AID 504834; P. falciparum luciferase reporter growth, 96 h; Potency, µM (top dose mostly 28.7 µM), without a hit: top-dose activity change, negative = inhibition, actives largely listed as inhibitors; 320,000 tested, 6.9% active; further: potency means the concentration at half of the fitted maximal effect; on the % scale 0 is the no-effect control and ±100 the full control effect
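P. falciparum expressing integrated firefly luciferase, in erythrocytes at 2% hematocrit, 0.05% parasitemia, incubated with compounds 96 h at 37 C, 5% CO2. Growth inhibition read as loss of luminescence; two-generation exposure targets delayed-death apicoplast inhibitors.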
Pf growth 48h: inhibits P. falciparum growth in the first generation, 48 h | P. falciparum luciferase growth in erythrocytes, 48 h | 310,000 tested, 5.9% active | Potency, µM (doses to about 28.7 µM), inactives show at the top dose activity change, negative = inhibition, most hits filed as inhibitors; further: potency means the concentration at half of the fitted maximal effect; on the % scale 0 is the no-effect control and ±100 the full control effect
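Growth was read as firefly luciferase luminescence after a 48 h, 37 C, 5% CO2 exposure of compounds to reporter-bearing P. falciparum cultures (0.1% parasitemia, 2% hematocrit final) in Albumax-supplemented RPMI 1640.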
CHX counter: counter-screen hit for Shiga toxin inhibitors, cycloheximide | 300,000 tested, 12% active | cell reporter, cycloheximide protein synthesis inhibition counterscreen | AID 2314 | max response, %; in the data active means max response mostly above about 13%, no sharp cut-off; inactive means mostly below about 14%; further: read at 38.3 µM for the half of the compounds with a filed dose; 0% is about no effect
Giardia growth: inhibitors of Giardia lamblia growth; 1,500 tested, 5% active; shares compounds with Giardia FBPA inh-1; Giardia lamblia trophozoite growth inhibition; Potency, µM (series often up to 57.5 µM), inactives show at the highest dose activity change, negative = inhibition, most hits filed as inhibitors;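 further: potency means the concentration at half of the fitted maximal effect; trophozoites exposed to compound for 48 h at 37 °C; on the % scale 0 is the no-effect control and ±100 the full control effect; nearly all actives have a fitted effect of over 70% in size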
Mammal cell tox: counter-screen for Giardia aldolase inhibitors: mammalian cell toxicity. 1,500 tested, 4% active. AID 2786. mammalian cell viability counter-screen, qHTS. Potency, µM (highest dose often 57.5 µM), for the others: top-dose viability change, negative = toxicity, hits mostly inhibitors. shares compounds with Giardia FBPA inh-1;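 further: Chinese hamster ovary cells used as mammalian cytotoxicity surrogate; viability measured as cellular ATP by luminescence; potency means the concentration at half of the fitted maximal effect; compound exposure lasted 48 h before reading; on the % scale 0 is the no-effect control and ±100 the full control effect; nearly all actives have a fitted effect of over 60% in size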
Giardia FBPA inh-2: confirmation of Giardia fructose-bisphosphate aldolase inhibitors; shares compounds with Giardia FBPA inh-1; purified Giardia aldolase enzyme activity, qHTS; Potency, µM (doses to about 57.5 µM), for the others: at the top dose activity change, negative = inhibition, hits mostly inhibitors; 1,500 tested, 5% active; further: potency means the concentration at half of the fitted maximal effect; on the % scale 0 is the no-effect control and ±100 the full control effect; nearly all actives have a fitted effect of over 45% in size
Rabbit aldolase: blocks rabbit muscle aldolase in Giardia aldolase selectivity test. shares compounds with Giardia FBPA inh-1. Rabbit muscle FBPA enzyme inhibition, selectivity counter-screen. Potency, µM (doses to about 57.5 µM), without a hit: at the highest dose activity, negative = inhibition, most hits filed as inhibitors. 1,500 tested, 4% active; further: potency means the concentration at half of the fitted maximal effect; on the % scale 0 is the no-effect control and ±100 the full control effect; nearly all actives have a fitted effect of over 60% in size
Target sequence (P00883 whole entry, looked up): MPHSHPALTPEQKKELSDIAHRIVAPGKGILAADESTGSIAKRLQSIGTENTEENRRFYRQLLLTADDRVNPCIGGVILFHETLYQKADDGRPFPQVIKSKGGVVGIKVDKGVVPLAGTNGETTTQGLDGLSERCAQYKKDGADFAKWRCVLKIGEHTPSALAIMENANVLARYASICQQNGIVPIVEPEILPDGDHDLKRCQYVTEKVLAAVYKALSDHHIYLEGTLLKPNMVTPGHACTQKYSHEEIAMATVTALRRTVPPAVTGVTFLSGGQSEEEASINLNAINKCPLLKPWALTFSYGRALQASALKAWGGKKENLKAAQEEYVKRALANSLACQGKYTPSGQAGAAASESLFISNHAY
GAPDH coupling: counter-screen for Giardia aldolase inhibitors: GAPDH coupling enzyme | shares compounds with Giardia FBPA inh-1 | GAPDH coupling enzyme counterscreen, biochemical, qHTS | Potency, µM (doses to about 57.5 µM), inactives show at the highest dose activity change, negative = inhibition, hits mostly inhibitors | 1,500 tested, 6% active | AID 2795; further: potency means the concentration at half of the fitted maximal effect; on the % scale 0 is the no-effect control and ±100 the full control effect; nearly all actives have a fitted effect of over 55% in size
Active calls of the source: *; ? = inconclusive; . = not tested or not shown; [ ] = remark or other dose. The list is not random: actives were taken first. Their share in the collection is about 21%. Unless noted, the call rests on the fitted dose curve; in most records, active means well fitted curve in the direction sought with a large enough effect; inconclusive means small, poorly fitted or top-dose-only effect, or another doubt; inactive means no such curve, though single readings can be large; an effect the other way counts as inactive or inconclusive.

SMILES	Giardia FBPA inh-1	NS1 function inh	Shiga inhibitor	Pf growth 96h	Pf growth 48h	CHX counter	Giardia growth	Mammal cell tox	Giardia FBPA inh-2	Rabbit aldolase	GAPDH coupling
CCn1c(C(C)NS(=O)(=O)c2ccc(Cl)cc2)n[nH]c1=S (stereo unspecified)	11µM*	4%	-4	47%	9%	-3	14%	-6%	6%	4%	13%
COc1ccc(OC)c(S(=O)(=O)NNC(=S)Nc2ccc3c(c2)OCO3)c1	8.9µM*	4%	29	14%	31%	10	9%[38.3 µM]	-1%	-16%	-10%	-17%
O=C(NC1CCCCNC1=O)c1ccc(Cl)cc1 (stereo unspecified)	2%	-9%	26	92%	.	11	.	.	.	.	.
COc1cc(CN2CCN(Cc3ccc([N+](=O)[O-])cc3)CC2)c([N+](=O)[O-])cc1OC	13µM*	.	-7	4%	?	-2	-17%	9%	?	-23%	-11%
O=C1Nc2ccc(Br)cc2C12NNc1ccccc1O2 (stereo unspecified)	-6%	-22%	19	3%	19%	11	.	.	.	.	.
CC(=O)Nc1nc(-c2ccc(Cl)cc2)nc(C)c1C(C)=O	7.1µM*	?	18*	?	88%	21*	0%[10.4 µM]	-17%	-7%	7%	5%
CCC(C)C(=O)Nc1ccc(OC)cc1[N+](=O)[O-] (stereo unspecified)	1%	-1%	-12	252%	19%	-2	.	.	.	.	.
O=C(CCNS(=O)(=O)c1ccccc1C(F)(F)F)N1CCN(S(=O)(=O)c2cccc(F)c2)CC1	.	.	.	-13%	?	.	.	.	.	.	.
Cc1[nH]nc2c1C(c1ccco1)C(C#N)=C(N)O2 (stereo unspecified)	0%	.	15	0%	0%	7	.	.	.	.	.
O=C(NC(=S)Nn1cnnc1)c1ccccc1Br	11µM*	1%	-5	77%	22%	1	?	-3%	3%	5%	16%
NNC(=S)NCc1ccco1	18µM*	-2%	20	?	1%	-1	-5%[10.4 µM]	0%	2%	13%	4%
O=C(O)c1cc(O)c(O)c(O)c1	3.5µM*	.	.	8.5µM*	?	.	-29%[38.3 µM]	40µM*	14µM*	20µM*	25µM*
CCc1ccc(NC(=S)N2CCN(S(=O)(=O)c3ccccc3)CC2)cc1	.	5%	16	59%	13%	1	.	.	.	.	.
COc1ccc(C(=O)COC(=O)CCN=C2NS(=O)(=O)c3ccccc32)c(OC)c1	.	.	.	11%	-19%	.	.	.	.	.	.
COc1ccccc1CCC(=O)OCC(=O)NC1CC1	.	.	.	3%	0%	.	.	.	.	.	.
CC(C)Oc1ccc(N2CC(C(=O)Nc3ccccc3C(=O)NC3CC3)CC2=O)cc1 (stereo unspecified)	.	.	.	38%	?	.	.	.	.	.	.
O=c1cc(N2CCCC2)c2ccccc2o1	1%	-5%	19	-14%	60%	1	.	.	.	.	.
Cc1cc(C)cc(NC(=O)C(NCC2CCCO2)c2ccccc2)c1 (stereo unspecified)	16µM*	7%	-9	-18%	?	-1	-16%[10.4 µM]	8%	-1%	6%	8%
Cc1cnn(C(=S)NCc2ccco2)c1	16µM*	-1%	18	.	4%	-1	-3%[10.4 µM]	3%	-6%	4%	11%
O=C(NN1C(=O)/C(=C/C=C/c2ccco2)SC1=S)c1ccncc1	7.1µM*	14%	-12	14%	-62%	3	-21%[38.3 µM]	-15%	?	?	-27%
